In the library only some 2.9% were active in any assay of this set; here they are far more common.
PAFAH1B3 inh – inhibitors of human PAFAH1B3 | recombinant PAFAH1B3, FP-rhodamine probe, fluorescence polarization | inhibition, % at 3.39 µM | actives 0.28% (n = 340,000) | AID 492972;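 active = inhibition above the screen-wide average of all tested compounds plus 3 SD, cut at about 25% in these data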
PAFAH1B2 inh – PAFAH1B2 (human) inhibition; inhibition, % at 3.39 µM; recombinant PAFAH1B2, FP-rhodamine activity probe, fluorescence polarization; actives 1.2% (n = 340,000); P68402;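 active = inhibition above the mean of all tested compounds plus 3 SD, cut at about 24% in these data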
Target sequence (P68402 whole entry, looked up): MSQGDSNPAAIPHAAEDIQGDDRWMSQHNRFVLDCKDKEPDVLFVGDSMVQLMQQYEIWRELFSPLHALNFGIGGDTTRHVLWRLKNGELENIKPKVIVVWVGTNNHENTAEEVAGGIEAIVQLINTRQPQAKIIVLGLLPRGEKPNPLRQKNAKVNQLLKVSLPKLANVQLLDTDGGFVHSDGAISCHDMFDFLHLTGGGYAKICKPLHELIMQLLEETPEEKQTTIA
Fam108B counter – counter-screen for RBBP9 inhibitors: inhibitors of mouse Fam108B. actives 0.33% (n = 300,000). recombinant Fam108B, FP-Rh probe fluorescence polarization. inhibition, % at 9.51 µM. AID 1947;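 active = inhibition above the screen mean inhibition plus 3 SD, computed separately per campaign, cut at about 18% in these data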;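 note: inhibitors lower polarization as less probe binds the enzyme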
PME-1 primary – PME-1 (human) inhibition | recombinant PME-1, FP-Rh probe fluorescence polarization | inhibition, % at 5.9 µM | actives 0.53% (n = 320,000) | AID 2130;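 active = inhibition above the campaign mean of all compounds plus 3 SD, cut at about 26% in these data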;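 note: competitive labeling of PME-1 active site by serine hydrolase directed probe; inhibitors block probe labeling so polarization falls and inhibition rises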
Target sequence (Q9Y570 whole entry, looked up): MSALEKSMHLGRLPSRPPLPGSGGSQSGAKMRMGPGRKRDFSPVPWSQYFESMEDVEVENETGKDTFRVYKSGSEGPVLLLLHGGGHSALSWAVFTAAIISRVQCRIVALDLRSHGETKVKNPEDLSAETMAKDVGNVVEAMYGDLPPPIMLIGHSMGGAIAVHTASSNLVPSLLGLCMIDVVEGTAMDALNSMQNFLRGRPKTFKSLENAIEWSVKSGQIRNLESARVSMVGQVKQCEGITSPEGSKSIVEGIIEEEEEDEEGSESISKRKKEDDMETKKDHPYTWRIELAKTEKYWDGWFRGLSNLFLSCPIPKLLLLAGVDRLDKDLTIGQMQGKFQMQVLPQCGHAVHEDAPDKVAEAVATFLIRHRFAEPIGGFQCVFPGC
pPAFAH inh – pPAFAH (human) enzyme inhibition. recombinant pPAFAH, FP-rhodamine probe fluorescence polarization. inhibition, % at 3.39 µM. actives 1.5% (n = 330,000). Q13093;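 active = inhibition above the mean inhibition across the screen plus 3 SD, cut at about 25% in these data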;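 note: inhibitors block binding of the rhodamine activity-based probe so polarization drops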
PAFAH2 inh – inhibitors of human PAFAH2; recombinant PAFAH2, FP-rhodamine activity probe, fluorescence polarization; inhibition, % at 3.39 µM; actives 0.99% (n = 340,000);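 active = inhibition above the mean over all tested compounds plus 3 SD, cut at about 30% in these data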;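 note: inhibitors block probe labeling of enzyme so polarization drops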
pPAFAH FP conf – pPAFAH (human) inhibition, confirmed | inhibition, % at 3.39 µM | shares compounds with pPAFAH inh | actives 72% (n = 2,300) | recombinant pPAFAH, FP-Rh probe fluorescence polarization;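 active = mean inhibition of the triplicate above the hit cutoff set for the earlier primary screen, cut at about 25% in these data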
A number is an active result; . = inactive; / = no result given.

SMILES | PAFAH1B3 inh | PAFAH1B2 inh | Fam108B counter | PME-1 primary | pPAFAH inh | PAFAH2 inh | pPAFAH FP conf
CC(=O)Nc1cccc2ncccc12 | . | . | . | . | 55 | . | .
Cc1cccc(OCCOC(=O)C2CCN(S(=O)(=O)c3cccs3)CC2)c1 | . | . | . | . | . | . | /
Nc1nnc(CC(=O)N/N=C/c2ccc(-c3ccccc3)o2)s1 | . | . | . | . | . | . | /
Cc1ccc(-c2nn(-c3ccccc3)cc2C2CC(c3cccs3)=NN2C(=O)CCCC(=O)O)cc1 (stereo not given) | . | . | . | . | 40 | . | .
Cn1c(SCC(=O)NC2CCCCC2)nnc1-c1ccccc1O | . | . | . | . | . | . | /
COc1cc(OC)c(OC)cc1/C=C1\Oc2cc(OCC(=O)N3Cc4ccccc4C[C@H]3C(=O)O)ccc2C1=O | . | . | . | . | 37 | . | 44
CC1=C(CO)C(=O)OC([C@@H](C)C2CC[C@H]3C4C[C@H]5O[C@]56[C@@H](O)C=CC(=O)[C@]6(C)C4CC[C@]23C)C1 (stereo not given in full) | . | . | . | . | . | . | /
CCN(CC)c1ccc(N=Cc2ccc([N+](=O)[O-])o2)cc1 | . | . | . | . | 43 | . | .
CN=c1scc(C)n1/N=C/c1ccc(O)c(O)c1O | . | . | . | . | 60 | . | .
Cc1cc(/C=C2/SC(=S)N(c3cccc(C(F)(F)F)c3)C2=O)c(C)n1-c1cccnc1 | . | . | . | . | 44 | . | 42
COc1ccccc1NC(=O)Cc1nnc(SCC(=O)c2ccccc2)n1C | . | . | . | . | . | . | /
COc1ccc(Br)cc1CNc1ccc(O)cc1 | . | . | . | 29 | 37 | . | .
O=C(O)c1[nH]c2ccccc2c1NS(=O)(=O)Cc1ccccc1 | . | . | . | . | 38 | . | .
CCOc1cccc2sc(N(CCCN(C)C)C(=O)Cc3ccccc3)nc12 | . | . | . | . | . | . | /
CN(C)c1ccc(NC2=C([N+](=O)[O-])CS(=O)(=O)C2)cc1 | . | . | . | . | 39 | . | .
N#C/C=C1/NC(=O)c2ccccc2S1 | . | . | . | . | 57 | . | .
COc1cc(/C=C2\CC/C(=C\c3cc(OC)c(O)c(OC)c3)C2=O)cc(OC)c1O | . | . | . | . | 42 | . | 39
CCC1CCCCN1CCCNC(=O)c1ccc(/C=C2/Sc3ccccc3NC2=O)cc1 (stereo not given) | . | . | . | . | . | . | /
CCOc1ccc2oc(C(=O)OCC(=O)NC(=O)NC3CCCC3)c(C)c2c1 | . | . | . | . | . | . | /
CC(C)c1ccc(CSc2ccc(S(=O)(=O)N3CCOCC3)cn2)cc1 | . | . | / | . | . | . | /
CC(=O)Nc1ccc(NC(=O)COC(=O)c2cc(S(=O)(=O)N3CCCC3)ccc2O)cc1 | . | . | / | / | . | . | /
Cc1cccc(NS(=O)(=O)c2ccc(C)c(C(=O)OCC(=O)Nc3cc(C)on3)c2)c1 | . | . | . | . | 68 | . | 62
COC(=O)CCCC(=O)NC1CC(C)(C)Cc2c1cnn2-c1ccc(C)cc1 (stereo not given) | . | . | . | . | . | . | /
CC(=O)c1ccc(OCCCC(=O)OCc2nnc(-c3ccc(Cl)cc3)o2)cc1 | . | . | . | . | . | . | /
COc1cc(CCC(=O)OCC(=O)NCc2ccc(Cl)cc2)cc(OC)c1OC | . | . | . | . | . | . | /
SMILES | PAFAH1B3 inh | PAFAH1B2 inh | Fam108B counter | PME-1 primary | pPAFAH inh | PAFAH2 inh | pPAFAH FP conf
O=C(O)c1cc(N/N=C/c2ccc(N3CCOCC3)s2)ccc1Cl | . | . | . | . | 74 | . | .
CCOc1ccc(NC(=O)CC2C(=O)N(c3ccc(OC)cc3)C(=O)N2CCc2cccs2)cc1 (stereo not given) | . | . | . | . | . | . | /
COc1ccc(CCNC(=O)c2ccc3nc(-c4ccco4)c(-c4ccco4)nc3c2)cc1OC | . | . | . | . | 44 | . | .
Cc1ccc(S(=O)(=O)N2CCOCC2)cc1NC(=O)COC(=O)c1ccc(Cl)nc1 | . | . | / | / | . | . | /
Cn1c(=N)n(CC(=O)c2ccc(Br)cc2)c2ccccc21 | . | . | . | 32 | 35 | . | .
O=C(O)CSc1cc(C(=O)c2ccccc2O)cn2c(=O)c3c(-c4ccccc4)csc3nc12 | . | . | . | . | 65 | . | 72
O=S1(=O)N=C(N/N=C/c2ccccn2)c2ccccc21 | . | . | . | . | 76 | . | .
CCOC(=O)C1CCN(S(=O)(=O)c2ccc(Cl)nc2)CC1 | . | . | . | . | . | . | /
Cc1cc(Br)c(S(=O)(=O)NCc2cccnc2)cc1C | . | . | . | . | 49 | . | .
O=C(Nc1ccc(S(=O)(=O)Nc2ccccc2)cc1)C1COc2ccccc2O1 (stereo not given) | . | . | . | . | 40 | . | 35
Cc1ccc(S(=O)(=O)Nc2ccccc2F)cc1C(=O)N1CCN(c2ccccc2O)CC1 | . | . | / | . | . | . | /
COc1ccc2[nH]c(=O)c(CN(C3CCCCC3)C(c3nnnn3Cc3ccco3)C(C)C)cc2c1 (stereo not given) | . | . | . | . | 36 | . | 28
CC(C)(C)c1cc(NCCCn2ccnc2)n2ncc(-c3ccc(Cl)cc3)c2n1 | . | . | . | . | 39 | . | .
O=C1Nc2ccc(Br)cc2C1(O)c1ccccc1 (stereo not given) | . | . | . | . | . | . | /
COc1cc2c(cc1OC)C(c1ccccc1C)CC(=O)N2 (stereo not given) | . | . | . | . | 67 | . | .
CC1CCC/C(=C\Nc2ccc(O)cc2)C1=O (stereo not given) | . | . | . | . | 35 | . | .
Cc1cc(NCCCn2ccnc2)n2nc(-c3ccc(Cl)cc3)cc2n1 | . | . | . | . | . | . | /
CCCc1cc(=O)oc2cc(OC3CCCCC3=O)ccc12 (stereo not given) | . | . | / | / | / | . | /
O=C(C1=C(O)C(=O)N(c2nc3ccc(Cl)cc3s2)C1c1ccco1)c1ccco1 (stereo not given) | . | . | / | . | 49 | . | 38
CCO/C(C)=C1\C(=O)Nc2ccccc21 | . | . | . | . | . | . | /
CS(=O)(=O)c1ccc(C(=O)OCC(=O)NCc2cccs2)cc1[N+](=O)[O-] | . | . | / | / | 36 | 38 | .
CCCCOc1ccc(OCCNC(=O)c2ccco2)cc1 | . | . | . | . | . | . | /
COc1ccc(NC(=O)CC2C(=O)N(C)C(=S)N2CCc2ccccc2F)cc1 (stereo not given) | . | . | . | . | . | . | /
Cc1ccc(S(=O)(=O)N2[C@@H](c3ccc(C(C)(C)C)cc3)C(C(=O)O)=CC[C@H]2c2ccc3c(c2)OCO3)cc1 | . | 92 | / | / | 58 | . | .
O=[N+]([O-])c1c(NCCCO)cc(SCc2ccco2)c2nonc12 | . | . | . | . | 59 | . | .
CCN(CC(=O)Nc1c(F)cccc1F)C(=O)/C=C/c1ccc2ccccc2n1 | . | . | . | . | 40 | . | 25
N#Cc1ccc(Nc2nc(-c3ccc(O)cc3O)cs2)cc1C(F)(F)F | 26 | . | / | 61 | 35 | . | 27
